The values below come from PubChem BioAssay (NCI).

Each structure is given as a SMILES string. Compounds without any hit were thinned out: in the full panel of roughly 83,000, 20% have a hit.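 Results are percent growth after 48 hours of single-concentration exposure. 100 means growth as in untreated cells, lower positive values show inhibition; negative values down to -100 show cell death.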 Values without a mark were called inactive. Calls of active or inactive are those of the source. How the source made its calls: active means growth percent below 10; inactive means the rest.

Some test systems named below: RPMI-8226 leukemia; OVCAR-8 ovarian; OVCAR-5 ovarian; OVCAR-4 ovarian; SK-OV-3 ovarian; IGROV1 ovarian; OVCAR-3 ovarian; NCI/ADR-RES ovarian; T-47D breast; BT-549 breast; MDA-MB-435 melanoma; SW-620 colon; MCF7 breast; HCT-116 colon; KM12 colon; HS 578T breast; HCC-2998 colon.
Holding throughout (assay): NCI-60 one-dose screen, 48 h (100 = growth as untreated, 0 = no growth, -100 = all killed)
Conditions in all cases: 10 µM

Turning to `COc1cccc(C(=O)NNc2nc(N3CCOCC3)nc(N3CCN(C(c4ccccc4)c4ccccc4)CC3)n2)c1`, the growth in the test on RPMI-8226 leukemia is 71.2%; in the test on OVCAR-8 ovarian it was 82.5%; in the test with OVCAR-5 ovarian it was 94.1%; in the test with OVCAR-4 ovarian, 73.4%; with SK-OV-3 ovarian it was 73.7%; in the test with IGROV1 ovarian, 67.4%. Also, the growth is 74.6% with OVCAR-3 ovarian; 84.3% with NCI/ADR-RES ovarian; 59.2% in the test on T-47D breast; 87.9% in the test with BT-549 breast; 96.8% with MDA-MB-435 melanoma; 96.5% with SW-620 colon. In addition, the growth was 79.8% with MCF7 breast, 85.4% in the test with HCT-116 colon and 77.7% with KM12 colon.

For `CCOC(=O)c1c(C(F)(F)F)n([O-])c2ccc(OC)cc2[n+]1=O`, the growth with RPMI-8226 leukemia is -34.8% (active); in the test with OVCAR-8 ovarian it was 23.8%; in the test with OVCAR-5 ovarian, 60.8%; in the test on OVCAR-4 ovarian, 30.5%; in the test with SK-OV-3 ovarian, 23.8%; in the test with IGROV1 ovarian, 24.2%. In addition, the growth was 32.9% in the test on OVCAR-3 ovarian; 41.1% in the test on HS 578T breast; 31.3% in the test on NCI/ADR-RES ovarian; 12% in the test with T-47D breast; -3.39% (active) in the test on BT-549 breast; 23.6% in the test on MDA-MB-435 melanoma. Besides, the growth with SW-620 colon was 30.2%; in the test on MCF7 breast, 31.9%; in the test on HCT-116 colon it was 29.4%; with HCC-2998 colon it was 43.8%; with KM12 colon, 43.7%.

In the case of `CC(=O)N(O)c1ccc(/C=C/c2ccccc2)cc1`, the growth is 46.8% in the test with RPMI-8226 leukemia; 32.1% with OVCAR-8 ovarian; 33.1% with OVCAR-5 ovarian; 54.7% with OVCAR-4 ovarian; 9.48% (active) with SK-OV-3 ovarian; -14% (active) in the test with IGROV1 ovarian. Besides, the growth with OVCAR-3 ovarian is 42%; in the test with HS 578T breast it was 61.7%; in the test on NCI/ADR-RES ovarian it was 22.6%; in the test on T-47D breast it was 20.5%; with BT-549 breast, 43.5%; with MDA-MB-435 melanoma, 55.1%. In addition, the growth with SW-620 colon was 23.3%; with MCF7 breast, 16.7%; in the test with HCT-116 colon, 19.7%; with HCC-2998 colon it was 14.3%; in the test on KM12 colon, 47.9%.

With `O=C(O)CN1C(=O)C=CC1=O`, the growth in the test on RPMI-8226 leukemia is 106%; in the test with OVCAR-8 ovarian it was 108%; in the test on OVCAR-5 ovarian, 101%; in the test with OVCAR-4 ovarian, 115%; in the test with SK-OV-3 ovarian it was 105%; with IGROV1 ovarian it was 100%. In addition, the growth is 104% with OVCAR-3 ovarian; 107% in the test with HS 578T breast; 111% in the test on NCI/ADR-RES ovarian; 101% in the test with T-47D breast; 114% in the test on BT-549 breast; 106% in the test with MDA-MB-435 melanoma. For the same molecule, the growth in the test with SW-620 colon was 107%; with MCF7 breast, 102%; with HCT-116 colon it was 107%; with HCC-2998 colon, 107%; in the test with KM12 colon, 102%.

Take `c1ccc(COCC[P+](c2ccccc2)(c2ccccc2)c2ccccc2)cc1`: the growth with RPMI-8226 leukemia was -30.3% (active); in the test on OVCAR-8 ovarian it was 3.8% (active); in the test with OVCAR-5 ovarian, 24.2%; with OVCAR-4 ovarian it was 6.56% (active); in the test with SK-OV-3 ovarian, -0.443% (active); with IGROV1 ovarian, -8.1% (active). For the same molecule, the growth with OVCAR-3 ovarian was 3.01% (active); with HS 578T breast it was 32.9%; with NCI/ADR-RES ovarian, 81.8%; in the test on T-47D breast, 12%; with BT-549 breast it was 5.25% (active); with MDA-MB-435 melanoma, -0.102% (active). Further, the growth in the test with SW-620 colon is 14%; in the test with MCF7 breast, 4.89% (active); with HCT-116 colon, 5.42% (active); in the test with HCC-2998 colon, 6.68% (active); in the test on KM12 colon, 6.34% (active).

In the case of `NC(=O)c1ccc(Br)o1`, the growth with RPMI-8226 leukemia is 112%; in the test with OVCAR-8 ovarian, 108%; in the test on OVCAR-5 ovarian, 105%; in the test with OVCAR-4 ovarian, 107%; with SK-OV-3 ovarian, 104%; in the test with IGROV1 ovarian, 107%. The growth in the test with OVCAR-3 ovarian is 107%; with HS 578T breast, 109%; in the test with NCI/ADR-RES ovarian it was 96.8%; in the test with T-47D breast, 92.9%; in the test with BT-549 breast it was 103%; in the test with MDA-MB-435 melanoma, 112%. The growth in the test with SW-620 colon was 113%; in the test with MCF7 breast, 95.5%; with HCT-116 colon, 108%; with HCC-2998 colon, 91.1%; with KM12 colon, 102%.

`CC1(C)CNC(=O)N1`: the growth is 95.8% in the test on RPMI-8226 leukemia; 99.8% in the test with OVCAR-8 ovarian; 108% with OVCAR-5 ovarian; 99.7% in the test with OVCAR-4 ovarian; 95.6% in the test with SK-OV-3 ovarian; 99.9% with IGROV1 ovarian. The growth with OVCAR-3 ovarian is 108%; in the test on HS 578T breast, 98.8%; with NCI/ADR-RES ovarian, 109%; with T-47D breast, 99.2%; in the test on BT-549 breast, 103%; with MDA-MB-435 melanoma, 102%. The growth in the test on SW-620 colon is 102%; in the test with MCF7 breast, 94.5%; with HCT-116 colon it was 91.6%; with HCC-2998 colon it was 95.7%; in the test with KM12 colon, 104%.

Consider `COc1ccc(C(=O)/C=C/c2cc(-c3ccc4c(c3)OCO4)n[nH]2)cc1OC`, for which the growth is 4.4% (active) with RPMI-8226 leukemia; 47.4% with OVCAR-8 ovarian; 75.9% in the test with OVCAR-5 ovarian; 59.9% in the test on OVCAR-4 ovarian; 93.3% in the test with SK-OV-3 ovarian; 44.1% with IGROV1 ovarian. Further, the growth with OVCAR-3 ovarian is 36.6%; in the test with HS 578T breast, 79.3%; with NCI/ADR-RES ovarian it was 57.8%; with T-47D breast it was 43.8%; with BT-549 breast it was 41.4%; in the test with MDA-MB-435 melanoma, 73.5%. Also, the growth was 36.4% in the test on SW-620 colon; 27.2% in the test on MCF7 breast; 18.4% in the test with HCT-116 colon; 91.3% with HCC-2998 colon; 54.1% in the test with KM12 colon.

For the molecule `O=C(c1ccccc1)C(Sc1ccccc1)c1ccccc1` (stereo unspecified), the growth is 81.7% with RPMI-8226 leukemia; 86.8% in the test on OVCAR-8 ovarian; 96% in the test with OVCAR-5 ovarian; 78.7% in the test on OVCAR-4 ovarian; 103% with SK-OV-3 ovarian; 83.8% in the test on IGROV1 ovarian. Besides, the growth is 109% with OVCAR-3 ovarian; 100% with HS 578T breast; 82.7% in the test on NCI/ADR-RES ovarian; 90.8% with T-47D breast; 92.9% in the test with BT-549 breast; 107% in the test on MDA-MB-435 melanoma. Also, the growth in the test on SW-620 colon was 57.8%; in the test with MCF7 breast, 94%; with HCT-116 colon, 55.8%; in the test with HCC-2998 colon, 87.8%; in the test with KM12 colon, 99.5%.
